Test results from PubChem BioAssay (EPA / NIEHS).
Calls of active or inactive are those of the source. How the source made its calls: active means hit-call score of the fitted dose curve at least 0.9, where 1 is the maximum; inactive means score below 0.9.

The molecules below were run against Nuclear respiratory factor 1 (Homo sapiens) (UniProt Q16656) (assay: ATG_NRF1_CIS: Attagene CIS-FACTORIAL HepG2 Assay for human Nuclear Respiratory Factor 1 (NRF1) Orphan Gene (AID 2282987)). Conditions: HepG2 NRF1 cis-element reporter, Attagene multiplex; actives raise or lower the signal.
Sequence of Nuclear respiratory factor 1 (Homo sapiens) (Q16656 whole entry, looked up): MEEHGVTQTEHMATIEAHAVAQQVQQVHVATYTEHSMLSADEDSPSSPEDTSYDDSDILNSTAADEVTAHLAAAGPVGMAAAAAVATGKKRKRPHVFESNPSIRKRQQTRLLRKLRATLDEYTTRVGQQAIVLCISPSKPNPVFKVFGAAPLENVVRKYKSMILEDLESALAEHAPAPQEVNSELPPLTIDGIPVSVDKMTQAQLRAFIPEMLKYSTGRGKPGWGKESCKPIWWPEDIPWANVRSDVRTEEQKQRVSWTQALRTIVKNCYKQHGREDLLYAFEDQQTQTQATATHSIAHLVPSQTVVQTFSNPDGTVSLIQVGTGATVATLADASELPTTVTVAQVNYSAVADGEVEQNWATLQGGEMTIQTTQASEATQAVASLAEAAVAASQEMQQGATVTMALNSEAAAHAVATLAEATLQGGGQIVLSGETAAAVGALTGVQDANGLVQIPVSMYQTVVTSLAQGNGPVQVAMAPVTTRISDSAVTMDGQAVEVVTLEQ
Protocol: ATG_CIS is a cell-based, multiplexed-readout assay that uses HepG2, a human liver cell line, with measurements taken at 24 hours after chemical dosing in a 24-well plate.ATG_NRF1_CIS is one of 52 assay component(s) measured or calculated from the ATG_CIS assay. It is designed to make measurements of mRNA induction, a form of inducible reporter, as detected with fluorescence intensity signals by Reverse transcription polymerase chain reaction (RT-PCR) and Capillary electrophoresis technology.Data from the assay component ATG_NRF1_CIS was analyzed into 1 assay endpoint. This assay endpoint, ATG_NRF1_CIS, was analyzed with bidirectional fitting relative to DMSO as the negative control and baseline of activity. Using a type of inducible reporter, measures of mRNA for gain or loss-of-signal activity can be used to understand the reporter gene at the transcription factor-level as they relate to the gene NRF1. Furthermore, this assay endpoint can be referred to as a primary readout, because this assay has produced multiple assay endpoints where this one serves a reporter gene function. To generalize the intended target to other relatable targets, this assay endpoint is annotated to the dna binding intended target family, where the subfamily is nuclear respiratory factors.
Human liver HepG2 cells are transiently transfected with multiple reporter transcription units (MRTUs) in 6-well plates using FuGene 6 reagent (Roche; 3 ml FuGene/1 mg DNA). The MRTU constructs are regulated by a cis-regulating element (promoter). […] A major difference between the CIS and TRANS system is that in CIS activities of endogenous TFs are measured, whereas the TRANS assay evaluates changes in activities of exogenous, chimeric NR-Gal4 proteins. […] At the end of 24 hour incubation, total RNA was isolated using TriZol reagent (Invitrogen). The isolated RNA is then reverse-transcribed using oligo(dT) primer and Mo-MLV reverse transcriptase (Invitrogen) with DNAse I (Ambion) treatment for 30 min. The one-tenth of the produced cDNA was amplified by PCR using Taq DNA polymerase (Invitrogen) and two reporter sequence-specific primers. The PCR products were fluorescently labeled by primer extension with 6-arboxyfluorescein (6-FAM) 5'-labeled reporter sequence-specific primer (2 min at 95 C, 20 s at 68 C and 10 min at 72 C) and these products were digested with 5U of HpaI (New England Biolabs) for 2h at 37 C. The fragments were purified using Qiaquick PCR columns (Qiagen), analyzed on an ABI 3130xL genetic analyzer (Applied Biosystems) with peak positions identified by using a set of X-rhodamine (ROX)-labeled MapMarker1000 molecular weight standards (BioVentures). The raw capillary electrophoresis data was processed using Attagraph software (Attagene).
With `CCCCOCCOCCOCCO` the outcome was “inactive”.
`C=C1CC[C@H]2O[C@]2(C)CC[C@@H]2[C@@H]1CC2(C)C` was tested, and the outcome was “inactive”.
With `NNC(=O)OCc1ccccc1` the outcome was “inactive”.
With `O=c1cc[nH]cc1` the outcome was “inactive”.
`CC1COC(=O)O1` (stereo not given) was tested, and the outcome was “inactive”.
In the case of `O=S1(=O)CC=CC1`, the outcome was “inactive”.
For `CC(=O)Oc1c(C)c(C)c2c(c1C)CC[C@@](C)(CCC[C@H](C)CCC[C@H](C)CCCC(C)C)O2`, the outcome was “inactive”.
For `CCCCC/C=C\C=C\C(=O)OCC`, the AC50 was 50.4 µM (active).
For `CC(=O)CCC=C(C)CCC=C(C)C`, the outcome was “inactive”.
`C=C(C)C(N)=O` was tested, and the outcome was “inactive”.
With `O=c1cc(-c2ccc(O)cc2)oc2cc(O)cc(O)c12` the outcome was “inactive”.
For `CC(C)(CO)CO`, the outcome was “inactive”.
`CC(CO)(CO)[N+](=O)[O-]` was tested, and the outcome was “inactive”.
With `CCCCCCCCCCCCCC(=O)OCC` the outcome was “inactive”.
`CC(C)OB(OC(C)C)OC(C)C` was tested, and the outcome was “inactive”.
In the case of `CC(=O)OC(C)(C)C1CC=C(C)CC1` (stereo not given), the outcome was “inactive”.
With `CC(C)CCCC(C)(C)O` the outcome was “inactive”.
`C1=COCCC1` was tested, and the outcome was “inactive”.
`CCCCCCCCCOS(=O)(=O)O` was tested, and the outcome was “inactive”.
In the case of `NC(N)=S`, the outcome was “inactive”.
`NCCN1CCNCC1` was tested, and the outcome was “inactive”.
In the case of `CC(CO)c1ccccc1` (stereo not given), the outcome was “inactive”.
In the case of `Cc1ccc(C(C)(C)O)cc1`, the outcome was “inactive”.
With `CC(C)Cc1ccc(C(C)C(=O)O)cc1` (stereo not given) the outcome was “inactive”.
`[Cu+]` was tested, and the outcome was “inactive”.
With `COC(=O)c1ccc(C(=O)OC)cc1` the outcome was “inactive”.
With `CCCCCCC(C)O` (stereo not given) the outcome was “inactive”.
For `COC(=O)c1cccc(C(=O)OC)c1`, the outcome was “inactive”.
With `CCCCCCCC(=O)N(C)C` the outcome was “inactive”.
`CCCCC1CCCCC(=O)O1` (stereo not given) was tested, and the outcome was “inactive”.
`CCOC(=O)CC(C)C` was tested, and the outcome was “inactive”.
In the case of `Nc1ccn([C@H]2CC[C@@H](CO)O2)c(=O)n1`, the outcome was “inactive”.
For `C=CC(C)CCCC(C)(C)O` (stereo not given), the outcome was “inactive”.
`COc1cc(OC)c2ccc(=O)oc2c1` was tested, and the outcome was “inactive”.
For `CCCOC(=O)CC`, the outcome was “inactive”.
For `CCCCCCCCCC(=O)OCC`, the outcome was “inactive”.
With `CCCCCC#CC(=O)OC` the outcome was “inactive”.
For `N=C1N=C(N)c2ccccc21`, the outcome was “inactive”.
`CC(=O)CC(=O)N(C)C` was tested, and the outcome was “inactive”.
`CCCCCc1cccc(=O)o1` was tested, and the outcome was “inactive”.
